Experimental findings from publication PMC11006913 are described below.

Chain of HOXD13 (Homo sapiens, UniProt P35453 263-343, T313A) (P35453 263-343 T313A): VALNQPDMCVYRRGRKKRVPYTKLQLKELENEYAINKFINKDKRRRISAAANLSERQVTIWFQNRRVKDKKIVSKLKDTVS
Chain of HOXD13 (Homo sapiens, UniProt P35453 263-343) (P35453 263-343): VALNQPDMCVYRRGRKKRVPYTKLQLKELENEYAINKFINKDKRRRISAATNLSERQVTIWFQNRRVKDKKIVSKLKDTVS

The target in the first test is HOXD13 (Homo sapiens, UniProt P35453 263-343, T313R). Kind of test: PBM; 200 nM protein, PBS. To be noted: dsDNA, one strand shown.
Chain of HOXD13 (Homo sapiens, UniProt P35453 263-343, T313R) (P35453 263-343 T313R): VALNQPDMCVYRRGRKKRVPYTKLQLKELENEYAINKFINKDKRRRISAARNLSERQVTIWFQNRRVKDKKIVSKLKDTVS
As for ATATAAAT, the binding signal was 10.8 upbm affinity estimate (log intensity, higher = more binding, comparable within an allelic series).

With CCGTAAAA, the binding signal was 10.5 upbm affinity estimate (log intensity, higher = more binding, comparable within an allelic series).

In the case of GTTATTAA, the binding signal is 10.7 upbm affinity estimate (log intensity, higher = more binding, comparable within an allelic series).

As to TAATATAA, the binding signal is 10.8 upbm affinity estimate (log intensity, higher = more binding, comparable within an allelic series).

Turning to TCTATAAA, the binding signal is 11 upbm affinity estimate (log intensity, higher = more binding, comparable within an allelic series).

Take AAGGGGGG: the binding signal is 9 upbm affinity estimate (log intensity, higher = more binding, comparable within an allelic series).

As for ACGGTCCC, the binding signal was 9.51 upbm affinity estimate (log intensity, higher = more binding, comparable within an allelic series).

Turning to CGTGCCCC, the binding signal was 9.51 upbm affinity estimate (log intensity, higher = more binding, comparable within an allelic series).

As to CCGCCCGG, the binding signal was 9.44 upbm affinity estimate (log intensity, higher = more binding, comparable within an allelic series).

ATTTTATA: the binding signal is 10.9 upbm affinity estimate (log intensity, higher = more binding, comparable within an allelic series).

The next test deals with T1, SIX6 (Homo sapiens, UniProt O95475 114-200, T165A).
T1 sequence: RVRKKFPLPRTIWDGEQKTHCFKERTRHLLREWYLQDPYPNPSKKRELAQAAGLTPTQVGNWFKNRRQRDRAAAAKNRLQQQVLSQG
Put plainly: PBM; 200 nM protein, PBS. The conditions noted are these: dsDNA, one strand shown.
As for CGACACCG, the binding signal is 10.2 upbm affinity estimate (log intensity, higher = more binding, comparable within an allelic series).

AGTGTCAC: the binding signal was 10.4 upbm affinity estimate (log intensity, higher = more binding, comparable within an allelic series).

On to CGGGTGTC, for which the binding signal is 10.4 upbm affinity estimate (log intensity, higher = more binding, comparable within an allelic series).

For the sequence GTGTCACA, the binding signal was 10.7 upbm affinity estimate (log intensity, higher = more binding, comparable within an allelic series).

As for GACACCAA, the binding signal is 10.5 upbm affinity estimate (log intensity, higher = more binding, comparable within an allelic series).

Take GACACCGA: the binding signal was 10.4 upbm affinity estimate (log intensity, higher = more binding, comparable within an allelic series).

Regarding GGGTGTAA, the binding signal is 10.4 upbm affinity estimate (log intensity, higher = more binding, comparable within an allelic series).

As to AAGGTGTC, the binding signal was 10.5 upbm affinity estimate (log intensity, higher = more binding, comparable within an allelic series).

For AAGGTGTA, the binding signal was 10.1 upbm affinity estimate (log intensity, higher = more binding, comparable within an allelic series).

For AGTGTCAA, the binding signal was 10.3 upbm affinity estimate (log intensity, higher = more binding, comparable within an allelic series).

Consider GGTGTAAA, for which the binding signal is 10.4 upbm affinity estimate (log intensity, higher = more binding, comparable within an allelic series).

ACTGACAC: the binding signal was 10.4 upbm affinity estimate (log intensity, higher = more binding, comparable within an allelic series).

Turning to GTGTCAAA, the binding signal is 10.3 upbm affinity estimate (log intensity, higher = more binding, comparable within an allelic series).

Turning to TAGTGTCA, the binding signal was 10.4 upbm affinity estimate (log intensity, higher = more binding, comparable within an allelic series).

On to CTTGACAC, for which the binding signal was 10.3 upbm affinity estimate (log intensity, higher = more binding, comparable within an allelic series).

Take GAGTGTCA: the binding signal was 10.3 upbm affinity estimate (log intensity, higher = more binding, comparable within an allelic series).

As to ATTGACAC, the binding signal is 10.5 upbm affinity estimate (log intensity, higher = more binding, comparable within an allelic series).

With AGGGTGTC, the binding signal was 10.5 upbm affinity estimate (log intensity, higher = more binding, comparable within an allelic series).

Turning to GTGTCATA, the binding signal was 10.8 upbm affinity estimate (log intensity, higher = more binding, comparable within an allelic series).

Turning to GGTGTAGA, the binding signal was 10.3 upbm affinity estimate (log intensity, higher = more binding, comparable within an allelic series).

In the case of GGTGTCGA, the binding signal was 10.5 upbm affinity estimate (log intensity, higher = more binding, comparable within an allelic series).

The target in the next test is T2, NKX2-6 (Homo sapiens, UniProt A6NCS4 118-204).
T2 sequence: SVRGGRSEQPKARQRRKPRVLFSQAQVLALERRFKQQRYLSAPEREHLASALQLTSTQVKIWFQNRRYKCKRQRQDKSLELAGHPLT
Kind of test: PBM; 200 nM protein, PBS. To be noted: dsDNA, one strand shown.
In the case of CGTAATAA, the binding signal is 11 upbm affinity estimate (log intensity, higher = more binding, comparable within an allelic series).

In the case of AACACTCC, the binding signal is 11.3 upbm affinity estimate (log intensity, higher = more binding, comparable within an allelic series).

Consider CAATTCAA, for which the binding signal was 11.8 upbm affinity estimate (log intensity, higher = more binding, comparable within an allelic series).

Regarding AGTGCTAA, the binding signal is 12 upbm affinity estimate (log intensity, higher = more binding, comparable within an allelic series).

With CTAAGTTA, the binding signal was 11.2 upbm affinity estimate (log intensity, higher = more binding, comparable within an allelic series).

Turning to GATTATGA, the binding signal was 11.2 upbm affinity estimate (log intensity, higher = more binding, comparable within an allelic series).

Consider GTACTAGA, for which the binding signal was 12.1 upbm affinity estimate (log intensity, higher = more binding, comparable within an allelic series).

For ACTTGTTC, the binding signal is 11.7 upbm affinity estimate (log intensity, higher = more binding, comparable within an allelic series).

Regarding AATTACGC, the binding signal was 11.3 upbm affinity estimate (log intensity, higher = more binding, comparable within an allelic series).

A further test concerns the target HOXD13 (Homo sapiens, UniProt P35453 263-343). Put plainly: PBM; 200 nM protein, PBS. The conditions noted are these: dsDNA, one strand shown.
Turning to CCGTAAAA, the binding signal was 11.8 upbm affinity estimate (log intensity, higher = more binding, comparable within an allelic series).

Turning to TCTATAAA, the binding signal was 12.2 upbm affinity estimate (log intensity, higher = more binding, comparable within an allelic series).

Consider AAGGGGGG, for which the binding signal is 9.33 upbm affinity estimate (log intensity, higher = more binding, comparable within an allelic series).

Consider ACGGTCCC, for which the binding signal is 9.34 upbm affinity estimate (log intensity, higher = more binding, comparable within an allelic series).

In the case of CGTGCCCC, the binding signal was 9.62 upbm affinity estimate (log intensity, higher = more binding, comparable within an allelic series).

Regarding CCGCCCGG, the binding signal was 9.37 upbm affinity estimate (log intensity, higher = more binding, comparable within an allelic series).

In the case of ATTTTATA, the binding signal was 11.8 upbm affinity estimate (log intensity, higher = more binding, comparable within an allelic series).

The next test concerns the target HOXD13 (Homo sapiens, UniProt P35453 263-343, T313A). Put plainly: PBM; 200 nM protein, PBS. The conditions noted are these: dsDNA, one strand shown.
For ATATAAAT, the binding signal was 11.6 upbm affinity estimate (log intensity, higher = more binding, comparable within an allelic series).

For the sequence CCGTAAAA, the binding signal is 11.6 upbm affinity estimate (log intensity, higher = more binding, comparable within an allelic series).

Turning to TAATATAA, the binding signal was 11.6 upbm affinity estimate (log intensity, higher = more binding, comparable within an allelic series).

As to TCTATAAA, the binding signal is 11.9 upbm affinity estimate (log intensity, higher = more binding, comparable within an allelic series).

Regarding AAGGGGGG, the binding signal was 9.26 upbm affinity estimate (log intensity, higher = more binding, comparable within an allelic series).

Regarding ACGGTCCC, the binding signal is 9.69 upbm affinity estimate (log intensity, higher = more binding, comparable within an allelic series).

For the sequence CGTGCCCC, the binding signal was 9.71 upbm affinity estimate (log intensity, higher = more binding, comparable within an allelic series).

On to CCGCCCGG, for which the binding signal is 9.62 upbm affinity estimate (log intensity, higher = more binding, comparable within an allelic series).

As to ATTTTATA, the binding signal is 11.9 upbm affinity estimate (log intensity, higher = more binding, comparable within an allelic series).

The target of the next test is HOXC9 (Homo sapiens, UniProt P31274 178-260, R222W). Kind of test: PBM; 200 nM protein, PBS. The conditions noted are these: dsDNA, one strand shown.
Chain of HOXC9 (P31274 178-260 R222W): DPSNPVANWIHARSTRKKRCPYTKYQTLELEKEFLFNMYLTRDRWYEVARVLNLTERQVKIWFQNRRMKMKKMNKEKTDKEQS
On to ATATAAAT, for which the binding signal was 11 upbm affinity estimate (log intensity, higher = more binding, comparable within an allelic series).

Consider TAATATAA, for which the binding signal was 11 upbm affinity estimate (log intensity, higher = more binding, comparable within an allelic series).

For the sequence TCTATAAA, the binding signal was 11 upbm affinity estimate (log intensity, higher = more binding, comparable within an allelic series).

Regarding ATTTTATA, the binding signal is 11.1 upbm affinity estimate (log intensity, higher = more binding, comparable within an allelic series).
